In the supplement of paper PMC6555819 one finds PBM binding z-score data, which are given here for 40 sequences.

The test system of the assay is VDR:RXRa (NR concentration 270 nM, RXRa partner concentration 90 nM). In words: PBM binding z-score (relative to random genomic background probes); higher = stronger binding; sequences stand for … in GC…GCGATTGACAGCGTAGAATGAAGG
The procedure:
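Protein-binding microarray (Agilent 4x180K custom design, double-stranded 60-nt probes: 5' GC cap, 34-nt variable region, 24-nt constant primer region; full probe sequence given). Purified or IVT nuclear receptor:RXRα heterodimers (3:1 NR:RXRα, mostly 270:90 nM) or homodimers were incubated for 1 h in PBS with 2% milk and no ligand, then detected with Alexa488 antibodies. Fluorescence from o1-orientation probes (~5 replicates averaged) was converted to z-scores against 500 random hg19 background probes. Variable regions are seed direct-repeat (DR0–DR5) sites, all their single-nucleotide variants and half-site ablations.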
GGAACGAGGGCATTCGAGTTGATATCATGGCGAT displayed a PBM binding z-score of 3.92. Take AATACAGCGTCACTAGGCCAGAGTAGGTACGAAT: the PBM binding z-score is -0.29. As for AATACAGGGTCAGCGTAGGCCAGAGTACGCACAG, the PBM binding z-score is 3.44. Regarding CTCGAAAGGTCGTGCTCAGCTGAGTATACCAAAC, the PBM binding z-score was found to be 3.17.

The sequence GCATATAGGTAATACAAGGTGAAAGACCGATTGT returned a PBM binding z-score of 0.319. With AGAAAGAGGGCACGCTGAGTTGATAGCAGAGTAG, the PBM binding z-score turned out to be 2.39. With ACTAGCAGGCCAAGGGTCACTGAAGATTAGTCCG, the PBM binding z-score amounted to 2.81. The result for CCGACCGGGGCATAAGGTTACCATAAGCCAGCCC reads 0.666; that for AGAATGAGCTTAAGATCAGGGAAACAGAATACAT, -0.396. The sequence CAAACTAGGTCGAGAGGTCAAAGTCCGCTTCCCG gave a PBM binding z-score of 5.01. As to GCAGACAGGTGAAACGCAGGTAACCCAGGGTGGC, the PBM binding z-score is -0.517. With ATAACAAGGTGATCGTGAGGTCGTTGATACTAAC the figure was 2.97; with ATATATAGGTTACATCCGGGTCATTCAGGCTATG, 4.58; with CCTGCTAGGTCATGGTCACCTAATCTACAGTATG, 2.03. Sequence GATACTGGGTCAAGGCCAGAGTACGCGTATTGAT registered a PBM binding z-score of 1.46. ATCACTAGGTAAAGTTCAGTGAAAGATCGATAGA showed a PBM binding z-score of 1.21. As for ACTAGCAGGCCATGTTTGGGTCACTCAAACAAAG, the PBM binding z-score is 0.631.

In the case of TCATATAGGTAACTGCTAGGTGAAAGTCCGATCT, the PBM binding z-score was found to be 0.632.

For TCTCGGACGACACGAAAGGTCAGAGCTCGACATC, the PBM binding z-score was 2.96. Regarding ACATGTAGGTTAAGGGTCATTCAGGTTGGTTCGC, the PBM binding z-score stood at 5.84.

On to CAAACTCGGTCACCGGAAGGTCAAAGTCCGCATG, for which the PBM binding z-score turned out to be 4.77. In the case of TCTGCTAGGTCAGTTGGTTAGCTAACGAGCTGCC, the PBM binding z-score is 0.227.

Sequence ATTCAAAGTTCATCTAGGTAACGTAAGATATGCT had a PBM binding z-score of 4.93. Consider CGAACTAGGTCATTGACCGGACAGTGAATAGTAA, for which the PBM binding z-score is 1.96. As to CCGAGTAGGTTATCGGGCATTCAGGCAACGGTGA, the PBM binding z-score was -0.386. The result for CCTAGCAGGCCGATCTGGGTCACTCAAGGCTTGA reads 0.114; that for CGTCCAAGGTCATAGGATGTCAGTGAAGACAGAT, 4.77.

TCTTGTAGATCAACAGGAGGTTACGAAAGATCGA gave a PBM binding z-score of 0.945. In turn, TCGACTAGGTTAGTCGGGGCATTCAGCCAACATA displayed a PBM binding z-score of 1.81. In turn, TTGAGTAGGTTAGGGGCATTCAGAATGGCGTCGA had a PBM binding z-score of 0.889. In the case of ATCTCTAGGTAAGACGCAGTTCAGTGAAGAACGC, the PBM binding z-score is 0.101. Consider TAGCCTAGGTCATGGGGCCAGTATAGTACGCATC, for which the PBM binding z-score worked out at 2.69. With ATCGAAAGGTCGATGAGGTGAGTATACACCGTTT the figure was 5.2; with GGAACGAGTGCAAGTTGATAGCAGAGTTTGATGG, 0.646. Take TCATATAGGTAAAGGGGAAAGTCGAACGATATGA: the PBM binding z-score was determined as 0.735. Take GCTCGAAGGACAAGGTCAGAGCTTTGTCCGTAGA: the PBM binding z-score amounted to 1.31.

Sequence TTATATAGGTAATACAGGTGAAAGTCGGCATCTA gave a PBM binding z-score of 0.727.

For the sequence ATCGAAAGGTCGACGAGGTGAGTTTACACCGTTT, the PBM binding z-score came out at 5.25. As to ATGTGTAGGTTAAGGGTCATTCAGGTTGGTTCGC, the PBM binding z-score is 5.79. Sequence AGAATTAGGTTAAGATCAGGGAAACAGAATACAT had a PBM binding z-score of 0.418.
